Shn3 inh set2 – reduces Shn3 3'UTR luciferase signal in osteoblasts; Clone20 osteoblast Shn3 3'UTR firefly luciferase, 24 h; inhibition, % at 12.5 µM; 360,000 tested, 0.52% active;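 active = mean inhibition of at least 75% with every replicate also reaching 75%; inconclusive = mean inhibition at least 75% but some replicate below; inactive = mean inhibition below 75%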
MITF TRPM1 inh – reduces MITF-dependent TRPM1 promoter luciferase signal | SK-MEL-5 TRPM1 promoter luciferase, 24 h | inhibition, % at 12.5 µM | 330,000 tested, 0.83% active | AID 488899;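 active = mean inhibition across replicates of 60% or more, whatever share of single replicates reaches that level; inconclusive = some that reach 60%, reason not given; inactive = mean inhibition across replicates below 60%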
Peg3 promoter – reduces Peg3 promoter-driven luciferase expression in HeLa; HeLa PEG-Prom luciferase reporter, luminescence, overnight; inhibition, % at 20 µM; 360,000 tested, 1.7% active; AID 588405;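 active = inhibition of at least 50% at 20 µM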
HIF-2a inh – inhibitors of HIF-2a; 786-0 RCC cells HIF-2a reporter, luciferase luminescence, overnight; inhibition, % at 18.8 µM; 360,000 tested, 0.72% active;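 active = inhibition of the luminescence signal of 40% or more relative to plate controls, in a single-dose primary screen at 18.75 µM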
KKLEB tox – counter-screen for CF NF-kB inhibitors: cytotoxicity. 360,000 tested, 0.36% active. activity change (cytotoxicity), % at 5 µM. AID 602141. KKLEB CF airway cells viability, ATPlite luminescence, overnight; hits give low values; cells stimulated with P. aeruginosa culture filtrate;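 active = corrected activity change at or below -50% at 5 µM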
CF NFkB block – cystic fibrosis NF-kB activation inhibition; 360,000 tested, 0.86% active; AID 588850; inhibition, % at 5 µM; KKLEB NF-kB-GFP reporter, PAF-induced, GFP fluorescence overnight;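 active = at least 50% inhibition at 5 µM, scaled per plate between neutral and stimulator controls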;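 also: PAF is a Pseudomonas aeruginosa culture filtrate used as stimulus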
Large screens that a line does not name were inactive. Only some compounds are listed: those with a hit (about 2.8% of all), similar ones and a draw of the others.

Cc1c(C(=O)Nc2cccc(C(F)(F)F)c2)oc2ccc(S(=O)(=O)N3CCOCC3)cc12	Shn3 inh set2 88
COc1ccc(C2=CC(=O)N(Nc3ccccc3)C2=O)cc1	none (no result: MITF TRPM1 inh)
Clc1cccc2c1Sc1ccccc1CC2N1CCNCC1 (stereo not drawn)	Peg3 promoter 108
COc1cccc(OC)c1C1=CC(=O)C[C@H](c2ccc3c(c2)OCO3)C1	none
Cc1[nH]n(-c2ccccc2)c(=O)c1N=Nc1cccc(C(=O)O)c1	MITF TRPM1 inh inconclusive, Peg3 promoter 64, HIF-2a inh 64
COc1ccc(OCC(=O)N2CCCC(CO)(CCOc3ccccc3)C2)cc1 (stereo not drawn)	none
O=C(CSc1nc2ccccc2[nH]1)Nc1nc(-c2cccc(Br)c2)cs1	none
CCn1cc(CN2CCC(n3nccc3NC(=O)C3CCCC3)CC2)cn1	none
COc1ccccc1CNc1nc(NCCOc2ccccc2Cl)c2sccc2n1	Peg3 promoter 60 (no result: MITF TRPM1 inh)
CC(=O)Nc1ccc(S(=O)(=O)NCC(=O)Nc2ccc3c(c2)OCO3)cc1	none
COc1ccc(CC(N)c2csc(NC(=O)Nc3cccc(C(F)(F)F)c3)n2)cc1 (stereo not drawn)	Shn3 inh set2 96, Peg3 promoter 97 (no result: MITF TRPM1 inh)
CC(C)n1[nH]c2ccccc2c1=O	none (no result: MITF TRPM1 inh)
Cc1cc(C(=O)Nc2ccc(Cl)c(S(=O)(=O)N3CCOCC3)c2)c2ccccc2n1	none
c1ccc2c(c1)oc1c(Nc3ccc(CN4CCOCC4)cc3)ncnc12	Peg3 promoter 79
CCC(=O)c1cn(CC(=O)Nc2ccccc2Cl)c2ccccc12	Shn3 inh set2 89
CC(=O)OCC(=O)C1(O)CCC2C3CCC4=CC(=O)CCC4(C)C3C(O)CC21C (stereo not drawn)	CF NFkB block 60
COc1cc(CNCc2ccc(OC)c(OC)c2OC)cc(OC)c1	Peg3 promoter 71.5
NC(c1csc(Nc2ccc(C(F)(F)F)cn2)n1)C1CCCCC1 (stereo not drawn)	Peg3 promoter 99.4 (no result: MITF TRPM1 inh)
CC1=C([N+](=O)[O-])C(c2ccccc2Cl)NC(=O)N1C (stereo not drawn)	none
CN(C)CCCN(C(=O)CCc1ccccc1)c1nc2ccc(F)cc2s1	none
O=C(Nc1ccccc1C(=O)Nc1nnc(C(F)(F)F)s1)c1ccccc1Cl	KKLEB tox -61, CF NFkB block 56
O=C(Nc1cc(C2CC2)nn1-c1ccccc1)c1ccc(F)cc1	none
Cc1cc(/C=C2\SC(=S)N(C)C2=O)c(C)n1-c1ccccc1O	none
COC(=O)[C@]12CCCCC=C1N(Cc1ccc(Cl)cc1Cl)C(=O)[C@H](CC(=O)N1CCOCC1)C2	none (no result: Shn3 inh set2, MITF TRPM1 inh, Peg3 promoter, KKLEB tox, CF NFkB block)
Cc1onc(C(=O)Nc2ccc(OC(F)(F)F)cc2)c1[N+](=O)[O-]	none
Cc1ccc2nc(Cl)c3nnnn3c2c1	Shn3 inh set2 97, Peg3 promoter 111, CF NFkB block 71
O=c1[nH]c(NC2CCN(S(=O)(=O)c3ccccc3C(F)(F)F)CC2)nc2c1CCCC2	MITF TRPM1 inh 71
COc1ccc(N2C3=C(CC4=C2CCCC4=O)C(=O)CCC3)cc1	none
Cc1ccc(OCCN2CCC2(C)C(=O)Nc2ccc3c(c2)OCCO3)cc1 (stereo not drawn)	none (no result: MITF TRPM1 inh)
Cc1ccc(NC(=O)CSc2nc3c([nH]c4ccccc43)c(=O)n2C)cc1	Peg3 promoter 54 (no result: MITF TRPM1 inh)
O=C(Nc1cccc(F)c1)c1c(O)c2ccccc2[nH]c1=O	none
COc1cccc(OC)c1C(=O)Nc1ccccc1C(=O)N1CCCCCC1	none
CCCCCC(=O)O[C@]1(C(C)=O)CC[C@H]2[C@@H]3CCC4=CC(=O)CC[C@]4(C)[C@H]3CC[C@@]21C	none
CC(C)c1nnc(NC(=O)CCS(=O)(=O)c2nc(-c3cccs3)cc(C(F)(F)F)n2)s1	Shn3 inh set2 99, Peg3 promoter 107, CF NFkB block 95
CN(C)S(=O)(=O)c1cccc(NC(=O)Cn2cc(C(F)(F)F)cc(Cl)c2=O)c1	none
O=C1/C(=C\c2cccnc2)SC(=S)N1C1CCS(=O)(=O)C1 (stereo not drawn)	CF NFkB block 66
COc1ccc(S(=O)(=O)N2CCC(C(=O)N[C@H](C(=O)N3CCCCCC3)C(C)C)CC2)cc1	none
CC(=O)c1ccc(N2CCN(c3ccc(S(=O)(=O)NCCCN(C)C)cc3[N+](=O)[O-])CC2)cc1	Shn3 inh set2 inconclusive, Peg3 promoter 79
CCN(CCNCC(O)COCc1ccc(Cl)cc1)c1cccc(C)c1 (stereo not drawn)	Peg3 promoter 103.2
CC(C)S(=O)(=O)NC(=O)C1(C)CCN1C(=O)Cc1ccccc1 (stereo not drawn)	none (no result: MITF TRPM1 inh)
Oc1ccc(Cl)cc1Sc1cc(Cl)ccc1O	Peg3 promoter 71, CF NFkB block 63
Cc1nn(C)c2ncc(C(N)=O)c(Oc3ccc(Cl)cc3)c12	none (no result: Shn3 inh set2, MITF TRPM1 inh)
NC(Cc1ccc(Cl)cc1)c1csc(NC(=O)Nc2ccccc2)n1 (stereo not drawn)	Peg3 promoter 101 (no result: MITF TRPM1 inh)
COC(=O)c1c(NC(=O)c2ccc(S(=O)(=O)N3CC(C)OC(C)C3)cc2)sc2c1CCN(C)C2 (stereo not drawn)	none (no result: MITF TRPM1 inh)
CCOC(=O)c1cnc2ccc(C(=O)OC)cc2c1Nc1ccc(C(=O)O)cc1	none
CC(=O)N1c2ccc(S(=O)(=O)NCC3CCC(C(=O)Nc4cc(C)ccn4)CC3)cc2CC1C (stereo not drawn)	Peg3 promoter 88
COc1cc2sc(-c3ccccc3OC)c(-c3ccc(OCCN4CCCCC4)cc3)c2cc1OC	Peg3 promoter 89
N#C/C(=C\c1ccc[nH]1)C(=O)Nc1ccccc1[N+](=O)[O-]	none
COC(=O)c1cc2nc(-c3ccccc3)cc(C)n2n1	none
Cn1cc(CN2CCC(C(=O)NC(c3ccc(-c4ccccc4)cc3)c3cnccn3)CC2)c2ccccc21 (stereo not drawn)	Peg3 promoter 107 (no result: MITF TRPM1 inh)
CCC(C)Sc1ccc([C@@H]2[C@@H]3C(=O)N(C)C(=O)[C@@H]3[C@]3(C(=O)OC)CCCCN23)cc1 (stereo partly drawn)	none
CCN1CCN(c2ccc(S(=O)(=O)N3CCCCC3)cc2NC(=O)/C=C/c2ccc(OC(F)F)cc2)CC1	Peg3 promoter 96
COc1cc(OC)nc(Nc2nc(C(N)Cc3ccc(Cl)cc3)cs2)n1 (stereo not drawn)	Peg3 promoter 98.8 (no result: MITF TRPM1 inh)
CCC(=O)NC(c1ccc(C)cc1)c1cc(Cl)c2cccnc2c1O (stereo not drawn)	none
O=C(NCC1OCCc2ccccc21)c1ccc(NC(=O)c2ccc(Cl)cc2)cc1 (stereo not drawn)	MITF TRPM1 inh 69.2
CC(C)c1nc(SCc2c(F)cccc2Cl)c2c(=O)n(C)c(=O)n(C)c2n1	Peg3 promoter 62.8
Cc1cccc(C)c1-c1ccc(CN2C(CC(C)C)C(=O)N(Cc3cn(CCO)nn3)CCS2(=O)=O)cc1 (stereo not drawn)	Peg3 promoter 58.5
Cc1cc(/C=C2\SC(=S)N(C)C2=O)c(C)n1-c1ccc(O)cc1	MITF TRPM1 inh 76, Peg3 promoter 62, HIF-2a inh 45
CN(C)CCN(Cc1ccc(Cl)cc1)c1ccccn1	none
COc1c(Cl)cnn(-c2ccc(C)cc2)c1=O	none
CCc1cc(C(=O)NCC(C)(C)N2CCOCC2)sc1C	none
C[C@@H]1C[C@H]2[C@@H]3C[C@H](F)C4=CC(=O)C=C[C@]4(C)[C@@]3(Cl)[C@@H](O)C[C@]2(C)[C@H]1C(=O)COC(=O)C(C)(C)C	CF NFkB block 69.0
